# Test results published in PubChem BioAssay AID624418 (National Center for Advancing Translational Sciences (NCATS), 2012).
# The campaign covered roughly 410,000 compounds. About 530 (0.13%) were called active. Inconclusive results (about 5%) are left out. Shown is part of a subset that was picked to be rich in actives. A number with no mark means an inactive call. Calls come from the whole dose curve; as a rule, active = well fitted inhibition curve with a large enough effect; inconclusive = small, poorly fitted or top-dose-only effect, or another doubt; inactive = no such curve, though single readings can be large or run the other way.
# Assay: qHTS of GLP-1 Receptor Inverse Agonists: Cytotox Screen;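 note: loss of luciferase light is scored as toxicity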
# Settings: HEK293 cAMP-luciferase reporter cells, luminescence, 24 h; series mostly up to 38.3 µM; activity change, negative = inhibition: at the top concentration
# Text: The overall goal of this project was to develop a novel assay for discovering small molecule ligands for class B1 G protein-coupled receptors (GPCRs). Very few agonists (or inverse agonists) with generally weak activity for this entire group of physiologically important receptors are known to date. To establish proof-of-principle that this critical bottleneck can be overcome with a suitable screening approach, our studies focused on the class B1 receptor for glucagon-like peptide-1 (GLP-1R), a potential therapeutic target for diabetes and neurodegenerative disease.
# The assay was developed using a cell-based functional readout. Toward this goal, stably transfected HEK293 cell clones were established that co-express (i) a cAMP-responsive luciferase reporter gene, and (ii) constitutively active GLP-1R that upon ligand interaction inhibit (inverse agonists) the luciferase activity. In addition, two control cell lines were developed: (i) one that express only the cAMP-responsive reporter gene to enable initial exclusion of GLP-1R independent effects of candidate probes; and (ii) one with the reported gene cloned with another constitutively active orphan receptor GPR119 to enable exclusion of GLP-1R independent inhibitor effects of candidate inverse agonists.
# To that end, this assay was optimized for 1536-well format and screened against the MLSMR. Then the same collection was run in this cytotoxicity assay where inhibition was the undesired outcome.
# NIH Molecular Libraries Probe Production Network [MLPCN]
# NIH Chemical Genomics Center [NCGC]
# PI Name: Martin Beinborn, Tufts Medical Center
# Six ul of cell suspension (200 cells/uL in DMEM + 10% Nu serum + 1% pen-strep) is dispensed in a white solid 1536-well plate. The plates are incubated for 12 hours at 37 deg C at 5% CO2 followed by addition of 23 nL compounds. After 24 hr incubation at 37 deg C and 5% CO2, 3 uL of luciferase assay detection reagent is added. A luminescence read is obtained on the PerkinElmer Viewlux after 12 min incubation at room temperature.
# % is set by controls: 0 for no effect and ±100 for the full control effect; potency is the fitted concentration of half-maximal effect.
Structure (SMILES),Potency,"activity change, negative = inhibition"
Cc1nnc(NC(=O)c2cccn(Cc3cccc(F)c3)c2=O)s1,,4.13%
O=C1N[C@H](Cc2c[nH]c3ccccc23)COC(=O)[C@H](Cc2ccc(F)cc2)C/C=C\C[C@H]1CC(=O)N(CCO)Cc1ccccc1,,-58.3%
Cc1ccc(NC(=O)N(Cc2ccc3c(c2)OCO3)C2CCN(Cc3ccccc3)CC2)cc1F,,-0.237%
COc1ccc(CS(=O)/C(Cl)=C(/Cl)C(=O)Nc2ccc(OC)nc2)cc1 (stereo not given),3.98 µM (active),
Cc1cc(C)c2c(c1)cc(C)c1nnc(SCC(=O)Nc3cc(C)on3)n12,10 µM (active),
CCC1(CC(C)c2ccccc2)C(=O)NC(=O)NC1=O (stereo not given),,9.72%
c1cc2c(c(NC3=NCCCS3)c1)CCCC2,,-18%
O=C(Nc1ccc(OC(F)(F)F)cc1)c1ccc2c(c1)no[n+]2[O-],11.2 µM (active),
CCc1ccc(OCC(=O)N2CCN(CC(=O)Nc3ccccc3Cl)CC2)cc1,,-14.3%
CCOc1ccc2nc(Nc3nc4ccc(NC(C)=O)cc4s3)sc2c1,,37.9%
CC(C)c1ccc(C=NNc2ccc([N+](=O)[O-])cn2)cc1,,44.1%
NS(=O)(=O)c1ccc(NC(=O)COC(=O)c2c3c(nc4ccccc24)/C(=C\c2ccc4c(c2)OCO4)CCC3)cc1,,80.2%
COc1cccc2sc3cc(NCC[C@@H]4CCCN4C)ccc3c(=O)c12,,221%
C=CCC[C@@H](Cc1ccc(F)cc1)C(=O)OC[C@H](Cc1c[nH]c2ccccc12)NC(=O)[C@@H](CC=C)CC(=O)N(CCO)Cc1ccccc1,,7.51%
COc1ccc(-c2nc3cnccn3c2NC2CCCCC2)cc1-c1cccc(Cl)c1,,77.1%
CCN(CC)CCCC(C)n1c2nc(=O)[nH]c(=O)c-2nc2cc(Cl)ccc21 (stereo not given),,490%
Nc1ccc(-c2sc(N)nc2-c2ccccc2)cc1,,184%
O=C(Nc1nnc(-c2ccccc2)o1)c1cccc(S(=O)(=O)N2CCOCC2)c1,10 µM (active),
CCOC(=O)[C@]12Cc3cc(OC)ccc3[C@H]1N(C(C)C)C(=O)c1ccccc12,,-28.2%
Cc1cccc(Cn2cccc(C(=O)Nc3ccc4c(c3)OCCO4)c2=O)c1,,4.23%
COc1ccccc1OC(=O)c1ccc(C)c(S(=O)(=O)N2CCOCC2)c1,,0.53%
O=C(Nc1ccc(Cl)cn1)Nc1cccs1,,49.1%
C=CC(=O)Nc1ccc(Nc2ccnc(Nc3ccc(N4CCN(C)CC4)cc3)n2)cc1,10 µM (active),
O=C(c1cc(S(=O)(=O)N2CCOCC2)ccc1F)N1CCC2(CC1)OCCO2,,-20.6%
NC(=O)c1sc2nc3c(c(-c4ccccc4)c2c1N)CCC3,,56.3%
